Bim-Bcl-XL – disrupts Bim peptide binding to human Bcl-XL; Q07817; bead flow cytometry, fluorescence; inhibition, % at 10 µM; hit rate 0.04% among 190,000
PKD1 kinase inh – blocks activity of human protein kinase D1. AID 797. PKD1 kinase fluorescence polarization assay. hit rate 0.056% among 200,000. inhibition, % (concentration not given with the values). Q15139; in the data active = inhibition above about 50%
Bcl-2 Bim block – disrupts Bim peptide binding to human Bcl-2; Bead-based flow cytometry, Bim peptide-Bcl-2 binding; AID 950; hit rate 0.06% among 190,000; inhibition, % at 10 µM; P10415; in the data active = inhibition above about 40%;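 also: 0% = no compound wells with probe peptide and 100% = reference peptide inhibitor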
Bim-Bcl-W – human Bim-Bcl-W interaction inhibition; Q92843; bead-based flow cytometry, Bim peptide-Bcl-W binding; inhibition, % at 10 µM; hit rate 0.02% among 190,000; AID 952;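 also: 0% = bound tracer without compound and 100% = peptide blocker; higher means less fluorescent Bim peptide bound to Bcl-W beads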
Target sequence (Q92843 whole entry, looked up): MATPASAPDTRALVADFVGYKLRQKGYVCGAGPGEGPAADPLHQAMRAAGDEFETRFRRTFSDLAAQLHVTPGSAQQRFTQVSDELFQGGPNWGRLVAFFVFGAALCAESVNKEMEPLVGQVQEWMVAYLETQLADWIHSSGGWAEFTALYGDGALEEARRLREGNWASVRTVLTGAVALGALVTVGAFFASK
Bim-Bfl-1 – disrupts Bim binding to human Bfl-1. AID 1008. Bead-based flow cytometry, Bim-Bfl-1 binding inhibition. Q16548. hit rate 0.12% among 190,000. inhibition, % at 10 µM;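 also: 0% = wells without compound plus tracer and 100% = blocker peptide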
Target sequence (Q16548 whole entry, looked up): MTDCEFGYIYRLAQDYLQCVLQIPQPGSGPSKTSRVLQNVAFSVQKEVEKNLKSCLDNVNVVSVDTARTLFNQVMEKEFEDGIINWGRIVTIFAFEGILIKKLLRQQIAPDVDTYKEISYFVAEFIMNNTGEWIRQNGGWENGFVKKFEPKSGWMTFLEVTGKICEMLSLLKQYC
Bim-Bcl-B – inhibitors of Bim-Bcl-B interaction, human; hit rate 0.073% among 190,000; AID 951; bead-based flow cytometry, Bim peptide-Bcl-B binding; inhibition, % at 10 µM;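 also: 0% = tracer peptide without compound and 100% = reference inhibitor peptide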
An asterisk follows results filed as active; / = no result given. This is a sample that favours compounds with a hit; in the whole collection about 0.26% have one here. Rule as the data show it, unless noted: active = inhibition above about 40%.

SMILES	Bim-Bcl-XL	PKD1 kinase inh	Bcl-2 Bim block	Bim-Bcl-W	Bim-Bfl-1	Bim-Bcl-B
O=C1c2ccccc2C(=O)c2cc(S(=O)(=O)Nc3ccccc3)ccc21	-6	-2	0	-5	-1	41*
O=C(N/N=C/c1cccn1-c1ccc([N+](=O)[O-])cc1)C(O)c1ccccc1 (configuration not stated)	-6	4	-7	2	-11	-8
COc1ccc(Oc2cc(C(F)(F)F)nc(N(C)C)n2)cc1	0	1	0	0	-6	1
COc1cccc(/C=C2/CN(C)CC3=C2OC(N)=C(C#N)C3c2cccc(OC)c2)c1 (configuration not stated)	-10	-10	-17	-5	-21	-13
CC(C)Sc1ncc(S(=O)(=O)c2ccccc2)c(=O)[nH]1	-1	0	0	-5	0	-1
COc1ccc(C(=O)COC(=O)CCn2nnc(-c3cccc(O)c3OC)n2)cc1	-8	8	-8	-2	-19	-9
Cc1ccc(-c2cc(-c3ccc(Cl)cc3)c(C#N)c(N)n2)o1	3	-2	1	1	24	1
CCCCNC1C(CC)C(CCC)C(C#N)(C#N)C1(C#N)C#N (configuration not stated)	-3	18	-7	0	-7	-11
Cc1cc(-c2csc(N)n2)c(C)n1C	21	-2	36	30	20	70*
CC(CCc1ccccc1)NC(=O)CN1C(=O)NC2(CCCCC2)C1=O (configuration not stated)	-2	10	-2	0	-5	-4
CC1(C)Cc2nc3nc(SCC(=O)Nc4ccccc4)nc(N)c3cc2CO1	0	-4	0	-1	-5	-3
O=C(/C=C/NNC(=O)c1ccccc1)c1ccc(Br)cc1	-6	-10	-7	0	-14	-7
Cc1ccc(C(=O)NCC(=O)O)o1	-2	-3	0	-2	-5	-1
CN1CCN(C2=C(Cl)C(=O)N(C3CCCCC3)C2=O)CC1	-3	-6	-6	0	-12	-11
COc1ccc(N(CC(=O)N2CCC(Cc3ccccc3)CC2)S(C)(=O)=O)cc1	2	-5	1	3	-1	1
Cc1ccccc1NC(NC(=O)c1cccs1)C(Cl)(Cl)Cl (configuration not stated)	-4	3	-3	-2	-4	3
Cc1ccc(CNc2ccc3c(c2)OCO3)cc1	2	-5	10	18	40*	-7
O=C(CSc1ccc2nnc(-c3cccnc3)n2n1)c1ccccc1	2	112*	-1	-2	-4	0
CCCc1cc(=O)[nH]c(SCCCCN2C(=O)c3ccccc3C2=O)n1	-2	109*	0	-3	0	-1
N#CC(C#N)=C1C=CC=CN1/C(=C\c1ccccc1Cl)C(=O)c1ccccc1	16	-3	30	34	59*	1
COc1ccc(N2CCN(C(=O)CCCCCn3c(=O)[nH]c4ccsc4c3=O)CC2)cc1	-13	-3	-1	-5	2	0
O=C1c2ccccc2-c2onc3c(Oc4ccccc4)cc(O)c1c23	29	-1	22	28	43*	-14
COc1ccc(N2CCN(C(=O)Cn3c(=O)[nH]c4ccsc4c3=O)CC2)cc1	-9	-6	-1	-1	-7	-3
Cc1cc2n(c1)CCn1c(C)ccc1-2	5	-1	17	23	28	40*
COC(=O)c1ccc(/C=N/NC(=O)CC(=O)NCc2cccnc2)cc1	3	-3	54*	5	32	51*
SMILES	Bim-Bcl-XL	PKD1 kinase inh	Bcl-2 Bim block	Bim-Bcl-W	Bim-Bfl-1	Bim-Bcl-B
CN=C(NC1CCCCC1)c1ccc(Cl)cc1	1	-2	13	24	49*	-26
CCNC(=O)N1c2ccc(OCC)cc2C(C)=CC1(C)C	33	-9	24	18	40*	20
O=C(COc1ccc(F)cc1Br)NCc1ccccn1	-1	-3	4	0	-1	-1
Cn1ccnc1Sc1nnnn1-c1ccccc1	-7	3	2	-3	2	0
COc1ccc(S(=O)(=O)NCCOc2cccc3cccnc23)cc1OC	3	1	76*	0	44*	65*
Nc1c(C(=O)NCc2ccco2)sc2nc3c(cc12)C(=O)CCC3	16	2	20	42*	48*	6
COc1ccc(NC(=O)CN2CCC(n3c(C)nc4cc(F)ccc43)CC2)c(OC)c1	-3	-15	-4	-4	-2	-4
O=C(Nc1nnc(C2CC2)s1)C1Cc2ccccc2CN1S(=O)(=O)c1ccccc1F (configuration not stated)	13	-7	77*	9	/	/
CC(NC(=O)Nc1ccc([N+](=O)[O-])cc1)C(c1cccs1)N1CCCC1 (configuration not stated)	-3	0	0	-1	0	-5
Cc1ccc(S(=O)(=O)N2CCN(c3ccccc3)CC2)cc1C(N)=O	-1	2	0	-2	-4	0
O=C1CSCN1c1cc(Cl)ccc1Cl	-2	75*	1	0	0	-1
COC(=O)c1ccc(C2Nc3cccc4cccc(c34)N2)cc1	-1	0	5	4	5	-1
CC(C)CCN1CCN(Cc2ccc(C#CCCO)cc2)CC1CCO (configuration not stated)	-4	-6	-1	-2	-7	-4
Cc1cccc(N2C(S)=C(C#N)C(=O)NC2c2cccs2)c1 (configuration not stated)	35	-6	21	25	42*	18
CCOC(=O)C1CCN(C(=O)Nc2ccc3nc(-c4ccco4)c(-c4ccco4)nc3c2)CC1	19	3	35	38	60*	15
CC(C)n1nnnc1SCC(=O)N1CCN(C(=O)c2ccco2)CC1	50*	-10	18	31	-2	93*
CCOc1cc2c(C#N)c(N3CCNCC3)nc(N)c2c(N)n1	18	-2	17	17	8	53*
O=C(NCc1ccco1)C1CC2CCC1C2 (configuration not stated)	47*	1	1	4	2	2
Cc1nc2ccc(NC(=O)N3CCCCC3)cc2nc1C	-8	-2	-4	-7	-5	-7
O=C(O)/C=C/C(=O)NNC(=O)c1ccc(Br)cc1	41*	2	19	27	35	24
COCCn1c(=NC(=O)/C=C/c2ccccc2)sc2cc(NC(C)=O)ccc21	-9	0	-8	-9	-8	-9
CNC(=O)C1CC(=O)N(CCCc2ccccc2)C(=Nc2ccccc2)S1 (configuration not stated)	-10	-2	-5	0	-4	-6

Source: PubChem BioAssay (several laboratories)
